# From paper PMC6212790, “How bacterial xenogeneic silencer rok distinguishes foreign from self DNA in its resident genome”
# Over roughly 33,000 sequences, “e-score” has its median near -0.038; the highest 2% begin near 0.33. Only a selection was taken, and the highest values are over-represented in it overall.
# Biological target: T1, GST-Rok-C97-191 (Bacillus subtilis subsp. subtilis str. …, UniProt O34857 97-191)
# T1 sequence: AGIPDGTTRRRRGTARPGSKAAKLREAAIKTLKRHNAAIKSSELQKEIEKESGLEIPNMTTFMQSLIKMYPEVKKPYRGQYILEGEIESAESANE
# Experiment: protein binding microarray; Rok is a gene silencer of Bacillus subtilis; high values mean tight binding
# Conditions: protein: recombinant; tags: GST (pTH5325, pDEST15-Magic modified); dsDNA, one strand shown
# Method in brief: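 Each has a 25-mer constant primer and a 35-mer variable part from a de Bruijn sequence of order 10, covering every non-palindromic 8-mer at least 32 times (palindromic 16). Preference for each 8-mer is given as a rank-based, unitless enrichment score (E-score). Its range runs from 0.5 (most favored) to −0.5 (most disfavored).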
row,Sequence,binding signal [E-score]
1,ACCCACTG,-0.0641
2,GCCGGACA,0.0879
3,ATATAATC,0.201
4,AGCTTTCG,-0.16
5,ATATCTAC,0.377
6,GGCGACTA,-0.103
7,CGTGTTAC,0.0253
8,AATGATCA,0.156
9,ATCCGTCC,-0.186
10,GGCTAGTA,0.115
11,AACTACGC,0.126
12,ACATGTAC,0.331
13,CAACCTAC,0.263
14,AGAGACTG,0.0621
15,CTGCAGGC,-0.199
16,AAAAGACG,0.0272
17,AAAAATAG,0.2
18,CATCATAG,0.00873
19,GAGTATTA,0.187
20,CGATAAGA,0.0724
21,AATATTGG,-0.0277
22,TTAAAAAA,-0.0566
23,GAATTCAC,0.074
24,ACTCATCT,-0.0629
25,ACTACTCG,0.159
26,GTGTATTA,0.11

row,Sequence,binding signal [E-score]
1,GAATTATA,0.24
2,CCACGCTC,-0.0229
3,ATTCCGGG,-0.0619
4,AGTAGATG,0.29
5,GACCATAA,0.0376
6,ATACTAAT,0.321
7,CAACCATC,-0.0304
8,TACCCATA,0.234
9,ATTAGAAA,0.282
10,TACGGCCA,-0.0766
11,CTGATATA,0.258
12,AAACATTC,0.0952
13,CTTTCTCA,-0.12
14,CGTTCCTA,0.0168
15,AAAAAATA,0.323
16,CAATATTA,0.204
17,GAGTAATA,0.182
18,AAGTAAGG,0.0741
19,ACCTAGAA,0.142
20,GCATATTA,0.153
21,ACAACTAC,0.348
22,ATCCTGTA,0.176
23,GGTAGCTA,0.357
24,CTAAAGTC,0.0658
25,GTCTATAA,0.0588
26,CCCAACTA,0.257

row,Sequence,binding signal [E-score]
1,TAGTCAAA,0.158
2,AAATTATC,0.364
3,CCTAATTA,0.28
4,CCATATAG,0.129
5,AGAAACTG,0.0822
6,AGGTATTC,-0.0121
7,CTATAAGA,0.156
8,AAATTAAA,0.205
9,AATCTAGC,0.234
10,ACATTCGA,0.071
11,CCTTACCA,-0.0792
12,ATAAAAAT,0.28
13,AATATATT,0.417
14,ACTCTACC,-0.0607
15,CATGTCCG,0.0905
16,AATAATAC,0.335
17,CTATTTAC,0.349
18,AAGTGGTA,0.385
19,CCGCAAAA,-0.142
20,CATACATA,0.234
21,ACTACTAA,0.379
22,ATATATGG,0.279
23,AGACCTGG,-0.167
24,TGGTAGAA,0.468
25,GTAATAAC,0.0936
26,TCAGAGCA,-0.143

row,Sequence,binding signal [E-score]
1,CGGTAAGA,-0.0738
2,GGTTTGGA,-0.0233
3,AGTAGAAG,0.276
4,AGAAAATG,0.187
5,GAAATCTA,0.383
6,AGAAAATA,0.342
7,GCGTAAAA,0.139
8,ATTATTAC,0.387
9,GGGTAAAA,0.206
10,GATGGCGA,0.0644
11,GATATGTA,0.303
12,CATTGTGA,-0.101
13,ATACATAT,0.377
14,ACATATAA,0.26
15,AATTCACG,0.127
16,GTACATAC,0.172
17,GAGTAGTA,0.305
18,AAACTCCG,0.115
19,AGCTAGTA,0.336
20,ACACAACT,0.0324
21,ACATAGAT,0.33
22,ATATAGAT,0.399
23,CGATCTAG,0.26
24,ATATAAAG,0.135
25,AGCGGCCG,-0.112
26,AGTAAAAT,0.329

row,Sequence,binding signal [E-score]
1,ATGATACG,0.141
2,AACTATCA,0.369
3,AAATAGAG,-0.0395
4,CTTCTAGC,0.138
5,ACTAATAT,0.342
6,CTAACTAG,0.268
7,ATGTAAAA,0.351
8,AATTGTTA,0.234
9,CATTGTAC,0.109
10,TGGAGCCA,-0.182
11,GGAATGGA,-0.114
12,AATCAATA,0.227
13,ACGGAAGG,-0.162
14,AAAGTACG,0.192
15,ACTACGAA,0.163
16,CGAGCCGA,-0.177
17,AAACTACG,0.387
18,GGTTATAA,0.0781
19,GGAATCAC,-0.0168
20,CATCCCTA,-0.0266
21,ACACTGGT,0.0216
22,GACTCATA,-0.063
23,AACTCTCT,0.0603
24,AAACTGTT,-0.043
25,AATCTAAG,0.234
26,CAAACTCC,-0.063

row,Sequence,binding signal [E-score]
1,CATATATG,0.306
2,CTTACGGC,-0.196
3,AGTAGTAG,0.385
4,GGAGGAAC,-0.069
5,ACGTACTC,0.0226
6,CGTAACAG,0.131
7,AATTTTAC,0.384
8,AAATTACG,0.273
9,CGACTATC,-0.0118
10,AGGCACAT,-0.0618
11,AACTATTG,0.291
12,ATATGTAA,0.28
13,CCTATCGA,0.117
14,AGTAGATC,0.323
15,GATTTCTA,0.357
16,CGGCACTA,0.0999
17,GGAGTTTA,0.0723
18,GTTAATTA,0.19
19,AAATAGAC,0.0478
20,AGAACTAC,0.369
21,CTGTCCCA,-0.0317
22,ATACGTAA,0.371
23,TACTAATA,0.298
24,AATAGTCG,-0.0896
25,CACTAAAA,0.299
26,ATATACTC,0.293

row,Sequence,binding signal [E-score]
1,GAGTAAAA,0.269
2,CTAATAAG,0.127
3,ATGGACGC,-0.141
4,CGTAGGTA,0.336
5,GTAGATAA,0.397
6,CGCAGAAG,-0.171
7,CAGTATGC,-0.144
8,AATATAAG,0.26
9,AATCTACG,0.36
10,AAAATAGC,0.21
11,ATTGGTAA,0.258
12,GGACTAAA,0.0947
13,GATATAGC,0.0553
14,ATGATATA,0.386
15,AGCCAATG,-0.162
16,GCGTAGAC,-0.111
17,AATACATA,0.308
18,CTAATAGA,0.252
19,GTAGCTAC,0.428
20,GAAATACC,0.289
21,ATAAGAAT,0.215
22,AATAGTAG,0.475
23,GATATTAC,0.328
24,AAGGCGCT,-0.115
25,AACAAGTT,0.0415
26,GAATGTAA,0.173

row,Sequence,binding signal [E-score]
1,TAATAAAA,0.344
2,TCCCTAAA,-0.186
3,GCTACTAC,0.264
4,CCACAATA,0.2
5,GCTTGAAC,-0.0848
6,ACTACTAC,0.419
7,AGACGTGC,-0.045
8,AGACTACA,0.0455
9,ACTATATC,0.284
10,CTACATAA,0.203
11,ATTACGCC,-0.0244
12,CCAATATA,0.323
13,TCATCTAA,-0.0045
14,CGATCAAG,-0.0651
15,GGATTCTA,0.293
16,ACTAGATG,0.317
17,AACGCAAA,-0.043
18,CTGCTATA,0.039
19,AAATCTGT,0.141
20,ATATATAC,0.367
21,ATAATAAG,0.331
22,AAAACTTG,-0.0585
23,GACTAGAA,0.206
24,AATAAGAC,0.0721
25,AAAAGGGC,-0.186
26,AAATGTAC,0.364

row,Sequence,binding signal [E-score]
1,CAGTTATG,0.0833
2,ATCTAGTA,0.31
3,ATTCTAGC,0.249
4,AGTCGATC,-0.00304
5,CATTTATC,0.218
6,TATACAAA,0.347
7,ACGCGCTC,-0.0411
8,ATCTAACA,0.192
9,ACATAGAC,0.0775
10,CTAGTTAC,0.38
11,CTCGCATC,-0.126
12,TAGATAGA,0.345
13,AGCTACCT,0.209
14,AGTAATTA,0.376
15,AATTAATA,0.305
16,AAAGTCTC,0.0451
17,GAAATATA,0.305
18,CAGATACA,0.146
19,GCAATCCC,-0.104
20,ATTATTAG,0.325
21,CTATATTC,0.274
22,GAATCTCC,0.0847
